From PubChem
Most compounds without a hit are left out; they make up all but 8.7% or so of the library.
Sfp PPTase inh = blocks B. subtilis Sfp PPTase activity; Biochemical Sfp PPTase activity, qHTS; Q9F4F7; Potency, µM, for the others: largest response in the series, negative = inhibition, most hits filed as inhibitors; hit rate 3.5% among 310,000; AID 1490;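 further: the enzyme is Sfp with the accession as filed and its product quenches rhodamine fluorescence; 0% = enzyme reaction without inhibitor and -100% = no enzyme wells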
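After 15 min at room temperature with compound, 15 nM Sfp received 5 uM rhodamine-CoA plus 12.5 uM BHQ-2-ybbR (50 mM Hepes pH 7.6, 10 mM MgCl2). Rate came from the fluorescence difference over 30 min, ex 525/em 598 nm.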
HP1b chromo inh = HP1-beta chromodomain-methylated histone interaction inhibition | AID 540317 | hit rate 0.56% among 390,000 | AlphaScreen HP1-beta / biotin-H3K9me3 peptide binding | Potency, µM (top dose mostly 114 µM), inactives show at the highest dose activity change, negative = inhibition, usual class: inhibitors; further: nearly all actives have a fitted effect of over 70% in size
Target sequence (P83916 whole entry, looked up): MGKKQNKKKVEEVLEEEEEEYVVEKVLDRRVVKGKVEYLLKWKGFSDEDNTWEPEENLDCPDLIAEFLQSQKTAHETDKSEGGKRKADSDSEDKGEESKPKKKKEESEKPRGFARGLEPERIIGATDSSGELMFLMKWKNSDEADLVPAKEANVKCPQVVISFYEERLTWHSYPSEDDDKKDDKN
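HP1-beta protein (50 nM final) preincubated 30 min at room temperature with biotinylated H3(1-18)K9me3 peptide (50 nM) in PBS pH 7.4, 0.01% Tween-20, then compound added for 30 min. AlphaScreen streptavidin donor/nickel chelate acceptor beads (10 ug/mL final), 30 min dark, luminescence read.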
G9a inh = inhibitors of human histone lysine methyltransferase G9a; AID 504332; G9a H3K9 monomethylation, AlphaScreen, 2 h; Potency, µM (top dose mostly 102 µM), for the others: at the top dose activity, negative = inhibition, hits mostly inhibitors; hit rate 8.8% among 350,000; Q96KQ7; further: on the % scale 0 is the no-effect control and ±100 the full control effect; nearly all actives have a fitted effect of over 75% in size
Target sequence (Q96KQ7 913-1193 limits assumed): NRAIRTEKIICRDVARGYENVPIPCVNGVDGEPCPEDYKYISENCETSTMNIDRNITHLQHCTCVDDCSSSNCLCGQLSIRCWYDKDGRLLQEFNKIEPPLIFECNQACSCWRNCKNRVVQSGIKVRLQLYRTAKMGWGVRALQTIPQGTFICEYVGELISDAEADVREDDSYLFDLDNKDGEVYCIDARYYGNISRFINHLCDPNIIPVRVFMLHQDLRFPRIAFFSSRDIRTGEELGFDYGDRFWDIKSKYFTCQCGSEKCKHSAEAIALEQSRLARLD
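AlphaScreen read-out: biotin-H3K9 peptide (500 nM) methylation by 20 nM enzyme with 20 uM SAM, 2 h at room temperature after 15 min compound preincubation; anti-monomethyl H3K9 antibody plus donor/acceptor beads, 10 min dark.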
JMJD2A Tudor inh = inhibitors of human JMJD2A Tudor domain | AlphaScreen JMJD2A-Tudor / H3K4me3 peptide binding | Potency, µM (titrated, usually from 114 µM), inactives show at the highest dose activity change, negative = inhibition, usual class: inhibitors | hit rate 4.4% among 390,000; further: on the % scale 0 is the no-effect control and ±100 the full control effect; nearly all actives have a fitted effect of over 50% in size
ALOX12 inh = ALOX12 (human) lipoxygenase inhibition. P18054. purified 12hLO, xylenol orange hydroperoxide absorbance. Potency, µM (highest dose often 108 µM), inactives show top-dose activity change, negative = inhibition, actives largely listed as inhibitors. hit rate 1.1% among 580,000. AID 1671190; further: on the % scale 0 is the no-effect control and ±100 the full control effect
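Hydroperoxide product was detected by ferrous iron/xylenol orange as the 573 to 405 nm absorbance ratio. Arachidonic acid at 40 uM (final) was turned over for 30 min at room temperature by 150 nM human 12hLO, pH 7.0 Hepes buffer, after 15 min compound preincubation.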
BAZ2B block = blocks human BAZ2B | Q9UIF8 | AlphaScreen BAZ2B-H3K14Ac peptide displacement | Potency, µM (highest dose often 114 µM), for inactives: at the top dose activity change, negative = inhibition, most hits filed as inhibitors | hit rate 4.4% among 360,000 | AID 504333; further: on the % scale 0 is the no-effect control and ±100 the full control effect; nearly all actives have a fitted effect of over 60% in size
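BAZ2B 50 nM plus b-H3(5-23)K14Ac 50 nM, PBS pH 7.4/0.01% Tween-20, 30 min RT; compound added (max 110 uM), 30 min RT; streptavidin donor/Ni-chelate acceptor beads 10 ug/mL final, 20 min dark; AlphaScreen read.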
* hit, by the source's call; [ ] = remark or other dose. The call rests on the fitted dose curve; in most records, active means well fitted curve in the direction sought with a large enough effect; inconclusive means small, poorly fitted or top-dose-only effect, or another doubt; inactive means no such curve, though single readings can be large; an effect the other way counts as inactive or inconclusive. Potency means the concentration at half of the fitted maximal effect.

Screening COc1ccc(NC(=O)c2cccc(N3C(=O)C4C5CCC(C5)C4C3=O)c2)cc1 (stereo unspecified) returned Sfp PPTase inh 18.8%, HP1b chromo inh 11.3%, G9a inh 19.4%, JMJD2A Tudor inh -14.4%, ALOX12 inh 6.31µM* and BAZ2B block -3.2%.
For COCCn1c(CO)nnc1C1CC(NC(=O)c2c(C)noc2C)C1 (stereo unspecified) the results were ALOX12 inh -6.1%.
`COc1cc(Cl)cc2c1Sc1ccccc1/C2=C/CCN(C)C` gave Sfp PPTase inh -16.5%, HP1b chromo inh -17.8%, G9a inh inconclusive, JMJD2A Tudor inh inconclusive and BAZ2B block 44.7µM*.
For Cc1ccccc1C(=O)Nc1nnc2n1CCS2 the results were HP1b chromo inh 9.0%[57 µM], G9a inh 8.91µM*, JMJD2A Tudor inh inconclusive, ALOX12 inh 0.9% and BAZ2B block inconclusive.
Cc1cc(C)cc(NC(=S)NNC(=O)c2csc(C)c2)c1 was read as ALOX12 inh -54.3%.
Screening CN(C)Cc1nnc(C2CC(NC(=O)c3n[nH]c4c3CCCC4)C2)n1C (stereo unspecified) returned ALOX12 inh 40.2%.
Screening COc1cc2c(cc1OC)-c1c(c(C(=O)NCCN(C)C)nn1-c1ccccc1)C2 returned ALOX12 inh -16.3%.
For O=C(CC1CC2CCC1C2)NC12CC3CC(CC(C3)C1)C2 (stereo unspecified) the results were ALOX12 inh -5.9%.
CSc1nc2ncnc(N)c2[nH]1 was read as Sfp PPTase inh -26.5%, HP1b chromo inh 7.4%, G9a inh 44.7µM*, JMJD2A Tudor inh 79.4µM*, ALOX12 inh inconclusive and BAZ2B block -26.6%.
Screening CC(C)C[C@@H](CN1CCCC1CN1C(=S)NC[C@@H]1Cc1ccccc1)N1C[C@H](Cc2ccccc2)N(CCc2ccccc2)C1=S (stereo partly specified) returned ALOX12 inh 39.8µM*.
For CCCCn1c(-c2csc(CCC)c2)n[nH]c1=S the results were Sfp PPTase inh inconclusive, HP1b chromo inh 19.5%, G9a inh 8.91µM*, JMJD2A Tudor inh inconclusive, ALOX12 inh inconclusive and BAZ2B block -3.9%.
CCCc1ccc(C(NC(=O)CCNC(=O)C(C)(C)C)C(C)C)cc1 (stereo unspecified) was read as ALOX12 inh -31.2%.
O=c1[nH]c(Nc2ccccc2)nc2nccc(-c3cccs3)c12 was read as ALOX12 inh 56.5%.
Screening Cc1cccc(C)c1-n1nnnc1SCC(=O)N1CCNC1=O returned HP1b chromo inh 29.4%, G9a inh 44.7µM*, JMJD2A Tudor inh 3.4%, ALOX12 inh 0.1% and BAZ2B block 3.1%.
`Fc1cccc(NCc2ccoc2)c1` gave Sfp PPTase inh 13.0%, HP1b chromo inh 38.9%, G9a inh 39.8µM*, JMJD2A Tudor inh -35.3%, ALOX12 inh inconclusive and BAZ2B block -6.8%.
COc1cc(CNc2ccccc2SC)cc(OC)c1OC was read as Sfp PPTase inh inconclusive, HP1b chromo inh 12.9%, G9a inh 11.2µM*, JMJD2A Tudor inh inconclusive, ALOX12 inh 44.7µM* and BAZ2B block -33.0%.
O=C1c2ccccc2C(=O)N1c1nc(-c2cccs2)cs1 was read as Sfp PPTase inh 25.1µM*, HP1b chromo inh 20.9%, G9a inh -12.8%[59 µM], JMJD2A Tudor inh -33.8%, ALOX12 inh 10.5% and BAZ2B block -10.9%.
Screening CC(=O)Nc1c(O)nc(SCC(=O)Nc2c(C)cccc2C)[nH]c1=O returned Sfp PPTase inh 79.4µM*, HP1b chromo inh 23.4%, G9a inh inconclusive, JMJD2A Tudor inh -22.5%, ALOX12 inh -12.8% and BAZ2B block 3.4%.
Screening CC(C)Cn1c(N)c(C(=O)COC(=O)C2CCCCC2)c(=O)n(C)c1=O returned Sfp PPTase inh -13.4%, HP1b chromo inh -9.4%, G9a inh inconclusive, JMJD2A Tudor inh 25.1µM*, ALOX12 inh 0.0% and BAZ2B block 1.3%.
O=C(NCCc1ccccc1)N1CCCC(c2nc(CCOc3ccc(F)cc3)no2)C1 (stereo unspecified) was read as ALOX12 inh 15.5%.
`O=C(NC[C@H]1Cn2ccnc2CO1)c1ccccc1` gave ALOX12 inh 15.0%[176 µM].
`N=C1/C(=C/c2ccco2)C(=O)N=C2SC(CC(=O)N3CCCC3)=NN12` gave Sfp PPTase inh 5.2%, HP1b chromo inh -4.0%, G9a inh 39.8µM*, JMJD2A Tudor inh 79.4µM*, ALOX12 inh -3.9% and BAZ2B block inconclusive.
`O=C(c1ccccn1)N(Cc1cc2ccccc2[nH]c1=O)C1CCCCC1` gave Sfp PPTase inh -5.1%, HP1b chromo inh 11.3%, G9a inh 0.9%, JMJD2A Tudor inh -4.7%, ALOX12 inh inconclusive and BAZ2B block 10.4%.
For COc1ccc(-c2noc3c2-c2nc(-c4ccccc4F)sc2CC3)cc1 the results were Sfp PPTase inh -21.1%, HP1b chromo inh 32.6%, G9a inh 22.4µM*, JMJD2A Tudor inh -6.2%, ALOX12 inh 39.8µM* and BAZ2B block -6.6%.
COc1nccc(N2CCC(CC(=O)NCCCN3CCC(C)CC3)CC2)n1 was read as ALOX12 inh 17.9%.
